Hit rate of the full screen: of about 5,500 compounds, about 2,000 (36%) were called active. Roughly 18% stayed inconclusive and do not appear here. No stated cut-off is given here; in the data, active means normalized growth mostly below about 0.91 (no sharp cut-off); inconclusive means no clear call, values can overlap the other calls; inactive means mostly above about 0.92. Some of the results follow.
Experiment: chemical genetic growth profiling, strain panel (AID 1159580);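 further: tested at 20 µM; growth read once vehicle control cultures reached saturation at 30 °C; 1 = growth at the plate median or of vehicle wells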
Conditions: growth OD

Measured: normalized growth

CCOCN(C(=O)CCl)c1c(C)cccc1CC
inactive: S. cerevisiae deletion strains, locus YJR043C, strain POL32, stronger effect = lower value 0.983 | S. cerevisiae deletion strains, locus YJR075W, strain HOC1, stronger effect = lower value 0.993 | S. cerevisiae deletion strains, locus YKL009W, strain mrt4, stronger effect = lower value 0.989 | S. cerevisiae deletion strains, locus YKL068W, stronger effect = lower value 0.973 | S. cerevisiae deletion strains, locus YKL085W, strain MDH1 (second series), stronger effect = lower value 0.991 | S. cerevisiae deletion strains, locus YKL085W, strain MDH1, stronger effect = lower value 0.991 | S. cerevisiae deletion strains, locus YKL160W, strain elf1, stronger effect = lower value 0.995 | S. cerevisiae deletion strains, locus YKL190W, strain CNB1, stronger effect = lower value 0.983 | S. cerevisiae deletion strains, locus YKR001C, strain vps1, stronger effect = lower value 0.986 | S. cerevisiae deletion strains, locus YKR026C, strain gcn3, stronger effect = lower value 0.985 | S. cerevisiae deletion strains, locus YKR091W, strain srl3, stronger effect = lower value 0.988 | S. cerevisiae deletion strains, locus YLL001W, strain dnm1, stronger effect = lower value 0.989 | S. cerevisiae deletion strains, locus YLL026W, stronger effect = lower value 0.991 | S. cerevisiae deletion strains, locus YLL041C, strain sdh2, stronger effect = lower value 0.988 | S. cerevisiae deletion strains, locus YLR027C, strain aat2, stronger effect = lower value 0.976 | S. cerevisiae deletion strains, locus YLR039C, strain RIC1, stronger effect = lower value 0.994 | S. cerevisiae deletion strains, locus YLR058C, strain SHM2, stronger effect = lower value 0.986 | S. cerevisiae deletion strains, locus YLR102C, strain apc9, stronger effect = lower value 0.974 | S. cerevisiae deletion strains, locus YLR221C, strain rsa3, stronger effect = lower value 0.981 | S. cerevisiae deletion strains, locus YLR258W, strain gsy2, stronger effect = lower value 1.02 | S. cerevisiae deletion strains, locus YLR262C, strain YPT6 (second series), stronger effect = lower value 0.969 | S. cerevisiae deletion strains, locus YLR262C, strain YPT6, stronger effect = lower value 1.01 | S. cerevisiae deletion strains, locus YLR268W, strain sec22, stronger effect = lower value 0.979 | S. cerevisiae deletion strains, locus YLR320W, strain mms22, stronger effect = lower value 0.986 | S. cerevisiae deletion strains, locus YLR330W, strain CHS5, stronger effect = lower value 0.977 | S. cerevisiae deletion strains, locus YLR342W, strain FKS1 (second series), stronger effect = lower value 0.98 | S. cerevisiae deletion strains, locus YLR342W, strain FKS1, stronger effect = lower value 0.978 | S. cerevisiae deletion strains, locus YLR357W, strain rsc2, stronger effect = lower value 0.961 | S. cerevisiae deletion strains, locus YLR370C, strain arc18, stronger effect = lower value 0.995 | S. cerevisiae deletion strains, locus YLR371W, strain rom2, stronger effect = lower value 0.963 | S. cerevisiae deletion strains, locus YLR384C, strain iki3, stronger effect = lower value 0.98 | S. cerevisiae deletion strains, locus YLR418C, strain cdc73, stronger effect = lower value 1.03 | S. cerevisiae deletion strains, locus YML016C, strain PPZ1, stronger effect = lower value 0.992 | S. cerevisiae deletion strains, locus YML032C, strain rad52, stronger effect = lower value 0.969 | S. cerevisiae deletion strains, locus YML120C, strain ndi1, stronger effect = lower value 0.99 | S. cerevisiae deletion strains, locus YML124C, strain tub3, stronger effect = lower value 0.972 | S. cerevisiae deletion strains, locus YMR058W, strain fet3, stronger effect = lower value 0.988 | S. cerevisiae deletion strains, locus YMR078C, strain ctf18, stronger effect = lower value 0.959 | S. cerevisiae deletion strains, locus YMR125W, strain sto1, stronger effect = lower value 0.988 | S. cerevisiae deletion strains, locus YMR129W, stronger effect = lower value 0.982 | S. cerevisiae deletion strains, locus YMR205C, strain PFK2, stronger effect = lower value 0.996 | S. cerevisiae deletion strains, locus YMR223W, strain ubp8, stronger effect = lower value 0.984 | S. cerevisiae deletion strains, locus YMR231W, strain pep5, stronger effect = lower value 0.981 | S. cerevisiae deletion strains, locus YMR263W, strain SAP30, stronger effect = lower value 0.983 | S. cerevisiae deletion strains, locus YMR307W, strain GAS1, stronger effect = lower value 1 | S. cerevisiae deletion strains, locus YNL067W, strain RPL9B, stronger effect = lower value 0.995 | S. cerevisiae deletion strains, locus YNL071W, strain lat1, stronger effect = lower value 0.989 | S. cerevisiae deletion strains, locus YNL128W, strain TEP1, stronger effect = lower value 0.978 | S. cerevisiae deletion strains, locus YNL153C, strain GIM3, stronger effect = lower value 1 | S. cerevisiae deletion strains, locus YNL209W, strain ssb2, stronger effect = lower value 0.998 | S. cerevisiae deletion strains, locus YNL233W, strain BNI4, stronger effect = lower value 0.996 | S. cerevisiae deletion strains, locus YNL248C, strain rpa49, stronger effect = lower value 0.984 | S. cerevisiae deletion strains, locus YNL250W, strain rad50, stronger effect = lower value 0.977 | S. cerevisiae deletion strains, locus YNL271C, strain bni1, stronger effect = lower value 0.994 | S. cerevisiae deletion strains, locus YNL298W, strain CLA4, stronger effect = lower value 0.968 | S. cerevisiae deletion strains, locus YNL307C, strain MCK1, stronger effect = lower value 0.982 | S. cerevisiae deletion strains, locus YNL322C, strain KRE1 (second series), stronger effect = lower value 0.98 | S. cerevisiae deletion strains, locus YNL322C, strain KRE1, stronger effect = lower value 0.982 | S. cerevisiae deletion strains, locus YNR049C, strain mso1, stronger effect = lower value 0.986 | S. cerevisiae deletion strains, locus YNR052C, strain pop2, stronger effect = lower value 0.957 | S. cerevisiae deletion strains, locus YOL006C, strain TOP1, stronger effect = lower value 1.02 | S. cerevisiae deletion strains, locus YOL012C, strain htz1 0.911 | S. cerevisiae deletion strains, locus YOL147C, strain pex11, stronger effect = lower value 0.981 | S. cerevisiae deletion strains, locus YOR001W, strain rrp6, stronger effect = lower value 0.969 | S. cerevisiae deletion strains, locus YOR061W, strain CKA2, stronger effect = lower value 0.999 | S. cerevisiae deletion strains, locus YOR069W, strain VPS5, stronger effect = lower value 0.987 | S. cerevisiae deletion strains, locus YOR070C, strain gyp1, stronger effect = lower value 0.98 | S. cerevisiae deletion strains, locus YOR080W, strain dia2, stronger effect = lower value 0.975 | S. cerevisiae deletion strains, locus YOR083W, strain WHI5, stronger effect = lower value 1 | S. cerevisiae deletion strains, locus YOR106W, strain vam3, stronger effect = lower value 1 | S. cerevisiae deletion strains, locus YOR136W, strain idh2, stronger effect = lower value 0.98 | S. cerevisiae deletion strains, locus YOR144C, strain elg1, stronger effect = lower value 0.961 | S. cerevisiae deletion strains, locus YOR184W, strain ser1, stronger effect = lower value 0.986 | S. cerevisiae deletion strains, locus YOR265W, strain rbl2, stronger effect = lower value 1 | S. cerevisiae deletion strains, locus YOR270C, strain vph1, stronger effect = lower value 1.01 | S. cerevisiae deletion strains, locus YOR290C, strain snf2, stronger effect = lower value 1 | S. cerevisiae deletion strains, locus YOR316C, strain cot1, stronger effect = lower value 0.978 | S. cerevisiae deletion strains, locus YPL051W, strain arl3, stronger effect = lower value 0.99 | S. cerevisiae deletion strains, locus YPL055C, strain LGE1, stronger effect = lower value 1 | S. cerevisiae deletion strains, locus YPL078C, strain atp4, stronger effect = lower value 0.985 | S. cerevisiae deletion strains, locus YPL106C, strain sse1, stronger effect = lower value 1.01 | S. cerevisiae deletion strains, locus YPL240C, strain hsp82, stronger effect = lower value 0.995 | S. cerevisiae deletion strains, locus YPL241C, strain CIN2, stronger effect = lower value 0.99 | S. cerevisiae deletion strains, locus YPR119W, strain clb2, stronger effect = lower value 0.964 | S. cerevisiae deletion strains, locus YPR141C, strain kar3, stronger effect = lower value 0.987 | S. cerevisiae deletion strains, locus YPR163C, strain tif3, stronger effect = lower value 0.958 | S. cerevisiae deletion strains, locus YPR167C, strain met16, stronger effect = lower value 0.987 | S. cerevisiae deletion strains, strain wtn01, stronger effect = lower value 0.967 | S. cerevisiae strains, strain wild type, stronger effect = lower value 0.993
